# Screening data from PubChem.
# The full list was thinned out, with hits kept by preference.
# ER stress surv: protection against thapsigargin ER stress killing – CSM14.1 cells, ATP luminescence, primary screen; CSM14.1 thapsigargin ER stress survival; relative survival (cellular ATP), % at 15 µg/mL (by protocol); 0.33% of 48,000 active;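 active means survival measured by cellular ATP above 50% at 15 µg/ml in the first screen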;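 further: cell death triggered by about 15 µM thapsigargin; ATP read 24 h after thapsigargin was added; plate controls were thapsigargin with DMSO for no effect and DMSO without thapsigargin for full effect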
# The depositor's hits bear a star.
SMILES,ER stress surv
C=CCN1C(=O)NC(=O)/C(=C/c2c3ccccc3cc3ccccc23)C1=O,9
COc1cccc(-n2c(Cc3ccccc3)nc3ccccc3c2=O)c1,8
COC(C(=O)Nc1ccc(Br)cc1C(=O)c1ccccc1Cl)c1ccccc1 (stereo unspecified),11
COC(C(=O)Nc1ccc(Br)cc1C(=O)c1ccccc1)c1ccccc1 (stereo unspecified),72*
COC(=O)c1[nH]cnc1C(=O)Nc1ccc(Br)cc1C(=O)c1ccccc1,1
